Assay results as given in PubChem BioAssay.
For some assays here: Measured potencies and affinities stand elsewhere. Inconclusive results are not listed. The list shows a part of the results. Active and inactive are the calls of the source. Unless noted, how the calls were made is not given here.

Columns and labels:
[1] = RMG-1 ovarian cancer cell viability loss – cherry-pick, dose response (AID 687029;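 active means signal drop whose fitted half-maximal concentration is at most twice the top valid dose, in every test run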;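 further: cells exposed to compound for 96 hours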)
[2] = IOSE-T80 viability loss, PAX8-independent line – cell-based, cherry-pick, selectivity assay for PAX8 inhibitor project, dose response (AID 687032;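 active means fitted half-maximal concentration for viability loss no higher than twice the top valid dose, in every repeat run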;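 further: cells exposed to compound for 96 h before reading; 0% = neutral control wells and -100% = 2 µM mitoxantrone kill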)
[3] = general cell-killing toxicity readout – plate reader, dry powder samples, cytotoxicity control for PAX8 inhibitor project, dose response (AID 743021)
[4] = toxicity toward immortalized ovarian surface epithelium – cell-based, plate reader, dry powder samples, cytotoxicity control for PAX8 inhibitor project, dose response (AID 743045);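 further: 0% = neutral control median and -100% = positive control median; more negative values mean more cell killing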
[5] = A2780 cell killing – plate reader, dry powder samples, cytotoxicity control, dose response (AID 743046);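 further: 0% = neutral control wells and -100% = cytotoxic reference compound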
[6] = IGROV1 cell killing – plate reader, dry powder samples, PAX8 inhibitor project, dose response (AID 743043);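 further: more negative means fewer viable cells or more cytotoxicity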
[7] = OVCAR8 cell viability loss – plate reader, dry powder samples, PAX8 project, dose response (AID 743197)
[8] = OVCAR-3 cell viability loss – plate reader, dry powder samples, PAX8 inhibitor project, dose response (AID 743044); settings: max activity: at 35 µM, active compounds read low unless noted
[9] = A549 cell cytotoxicity, dose response, cytotoxicity control, plate reader, cherry-pick, antagonist series (AID 743412);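 further: 0% = neutral control wells and -100% = positive control wells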
[10] = toxicity toward HepG2 liver cells – cell-based, plate reader, cherry-pick, antagonist series, cytotoxicity control, dose response (AID 743416);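 further: 0% = neutral control wells and -100% = positive control wells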
[11] = molecular target: Melanocortin receptor 4 (Homo sapiens) (UniProt P32245); assay: blockade of melanocortin 4 receptor signaling – cell-based, plate reader, cherry pick, counter-screen for LGR2 antagonist project, dose response (AID 743444)
[12] = small-molecule DNA binding by polarization – biochemical, fluorescence polarization, cherry-pick, counter-screen for EWS/Fli inhibitor project, dose response (AID 720586;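 active means fitted curve reaches a 35% signal fall AC35 below twice the sample's top valid tested dose, actives reach about 48 µM in these data; inactive means the rest, including activity in the rising direction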;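 further: 0% = neutral control median and -100% = 10 µM mitoxantrone control median; lower polarization ratio signals compound binding to DNA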)

COc1cccc(-c2ccc3c(c2)[C@H]2[C@H](CCN2C(=O)c2ccccc2F)[C@H](CO)N3C)c1
inactive: outcome [1] | outcome [2] | outcome [3] | outcome [4] | outcome [5]

CC(C)CC#Cc1ccc2c(c1)O[C@@H](CN(C)Cc1ccncc1)[C@H](C)CN([C@H](C)CO)S2(=O)=O
inactive: outcome [1] | outcome [2] | outcome [3] | outcome [6] | outcome [5]

C[C@H]1CCCCO[C@H](CN(C)C(=O)c2ccccc2)[C@@H](C)CN([C@@H](C)CO)C(=O)c2cc(NC(=O)Nc3ccc(C(F)(F)F)cc3)ccc2O1
inactive: outcome [1] | outcome [2] | outcome [3] | outcome [4] | outcome [5]

Cc1ccc(S(=O)(=O)Nc2ccc3c(c2)C(=O)N([C@@H](C)CO)C[C@H](C)[C@H](CN(C)Cc2ccc(C(F)(F)F)cc2)OCCCC[C@H](C)O3)cc1
inactive: outcome [1] | outcome [2] | outcome [3] | outcome [4] | outcome [5]

C[C@H](CO)N1C[C@H](C)[C@@H](CN(C)Cc2ccc(C(F)(F)F)cc2)OCCCC[C@H](C)Oc2ccc(NS(=O)(=O)c3ccc(Cl)cc3)cc2C1=O
inactive: outcome [1] | outcome [2] | outcome [3] | outcome [4]

C[C@@H]1CN([C@H](C)CO)S(=O)(=O)c2ccc(C#Cc3ccncc3)cc2O[C@H]1CN(C)C(=O)C1CCCCC1
inactive: outcome [1] | outcome [2] | outcome [3] | outcome [6] | outcome [4] | outcome [5] | outcome [7]

Cn1nnnc1Sc1ncnc2scc(-c3ccc(F)cc3)c12
inactive: outcome [1] | outcome [2] | outcome [3] | outcome [8]

COc1ccc2c3c(n(C)c2c1)[C@H](CO)N(Cc1ccccc1)CC31CCN(S(=O)(=O)c2ccc(C)cc2)CC1
inactive: outcome [1] | outcome [2] | outcome [3] | outcome [4]

COc1ccc(S(=O)(=O)N(C)C[C@H]2Oc3cc(C#CC4CCCC4)ccc3S(=O)(=O)N([C@@H](C)CO)C[C@@H]2C)cc1
inactive: outcome [1] | outcome [2] | outcome [3] | outcome [4]

O=C(Nc1ccccc1)N1C[C@@H]2N[C@H](C1)[C@@H]2c1ccc(/C=C/c2ccccc2)cc1
inactive: outcome [1] | outcome [2] | outcome [3] | outcome [6] | outcome [4] | outcome [7]

C[C@H]1CCCCO[C@H](CN(C)C(=O)Nc2ccc(C(F)(F)F)cc2)[C@@H](C)CN([C@@H](C)CO)C(=O)c2cc(NC(=O)Nc3ccccc3)ccc2O1
inactive: outcome [1] | outcome [2] | outcome [3] | outcome [4]

C[C@H](CO)N1C[C@H](C)[C@@H](CN(C)S(=O)(=O)c2ccccc2)OCCCC[C@H](C)Oc2ccc(NS(=O)(=O)c3ccc(Cl)cc3)cc2C1=O
inactive: outcome [1] | outcome [2] | outcome [3] | outcome [6] | outcome [4] | outcome [7]

Cc1ccc(-c2ccc([C@H]3[C@H](CO)N4CCCCN(S(=O)(=O)c5cccc(C)c5)C[C@@H]34)cc2)cc1
inactive: outcome [1] | outcome [2] | outcome [3] | outcome [4] | outcome [5]

C[C@@H]1CCCCO[C@H](CN(C)Cc2ccc(Cl)c(Cl)c2)[C@H](C)CN([C@@H](C)CO)C(=O)c2cc(NS(=O)(=O)c3ccc(Cl)cc3)ccc2O1
inactive: outcome [1] | outcome [2] | outcome [3] | outcome [4] | outcome [5]

C[C@H]1CCCCO[C@H](CN(C)Cc2ccc(Cl)c(Cl)c2)[C@@H](C)CN([C@@H](C)CO)C(=O)c2cc(NC(=O)Nc3ccc(C(F)(F)F)cc3)ccc2O1
inactive: outcome [1] | outcome [2] | outcome [3] | outcome [4] | outcome [5]

C[C@@H]1CN([C@@H](C)CO)C(=O)Cc2cc(NC(=O)Nc3ccccc3)ccc2O[C@H]1CN(C)Cc1ccc(Oc2ccccc2)cc1
inactive: outcome [1] | outcome [2] | outcome [3] | max activity [8] -64.8% | outcome [4] | outcome [5] | outcome [7]

Cc1noc(C)c1S(=O)(=O)Nc1ccc2c(c1)CC(=O)N([C@@H](C)CO)C[C@@H](C)[C@H](CN(C)Cc1ccc(Cl)c(Cl)c1)O2
inactive: outcome [1] | outcome [2] | outcome [3] | outcome [4] | outcome [5]

C[C@@H]1CN([C@H](C)CO)C(=O)c2cc(NC(=O)Nc3ccc(F)cc3)ccc2O[C@@H](C)CCCCO[C@H]1CN(C)S(=O)(=O)c1ccccc1
inactive: outcome [1] | outcome [2] | outcome [3] | outcome [6] | outcome [4] | outcome [5] | outcome [7]

O=C(C[C@@H]1CC[C@@H]2[C@H](COC[C@@H](O)CN2C(=O)Nc2ccc(C(F)(F)F)cc2)O1)NC1Cc2ccccc2C1
inactive: outcome [1] | outcome [2] | outcome [3] | max activity [8] -24.5% | outcome [4] | outcome [5] | outcome [7]

C[C@@H]1CN([C@@H](C)CO)S(=O)(=O)c2ccc(C#Cc3ccccc3F)cc2O[C@H]1CN(C)C(=O)c1ccc2c(c1)OCO2
inactive: outcome [1] | outcome [2] | outcome [3] | outcome [4]

CS(=O)(=O)Nc1ccc2c(c1)[C@@H]1C[C@H](CC(=O)NCc3ccc(Oc4ccccc4)cc3)O[C@@H](CO)[C@@H]1O2
inactive: outcome [1] | outcome [2] | outcome [3] | outcome [6] | outcome [4] | outcome [5] | outcome [7]

C[C@@H]1CN([C@@H](C)CO)C(=O)c2c(c3ccccc3n2C)-c2ccccc2CO[C@@H]1CN(C)S(=O)(=O)c1ccc(C(F)(F)F)cc1
inactive: outcome [1] | outcome [2] | outcome [3] | max activity [8] -38.5% | outcome [4] | outcome [5] | outcome [7]

C[C@@H]1CN([C@H](C)CO)C(=O)c2cc(NS(=O)(=O)c3ccc(Cl)cc3)ccc2O[C@@H](C)CCCCO[C@H]1CN(C)Cc1ccc(Cl)c(Cl)c1
inactive: outcome [1] | outcome [2] | outcome [3] | outcome [6] | outcome [4] | outcome [5] | outcome [7]

CC(C)CC#Cc1ccc2c(c1)O[C@@H](CN(C)S(=O)(=O)c1ccc(F)cc1)[C@@H](C)CN([C@@H](C)CO)S2(=O)=O
inactive: outcome [1] | outcome [2] | outcome [3] | outcome [4] | outcome [5]

C[C@@H]1CN([C@H](C)CO)C(=O)c2cc(NS(=O)(=O)c3cccs3)ccc2O[C@@H](C)CCCCO[C@@H]1CN(C)Cc1ccc(Cl)c(Cl)c1
inactive: outcome [1] | outcome [2] | outcome [3] | outcome [4]

C[C@H]1CCCCO[C@@H](CN(C)S(=O)(=O)c2ccccc2)[C@@H](C)CN([C@@H](C)CO)C(=O)c2cc(NC(=O)Nc3ccc(C(F)(F)F)cc3)ccc2O1
inactive: outcome [1] | outcome [2] | outcome [3] | outcome [4] | outcome [5]

C[C@@H]1CN([C@H](C)CO)C(=O)c2cc(NS(=O)(=O)c3ccc(Cl)cc3)ccc2O[C@@H](C)CCCCO[C@H]1CN(C)S(=O)(=O)c1ccc(Cl)cc1
inactive: outcome [1] | outcome [2] | outcome [3] | outcome [4]

COc1ccc(S(=O)(=O)N(C)C[C@@H]2OCCCC[C@H](C)Oc3ccc(NS(=O)(=O)c4ccc(Cl)cc4)cc3C(=O)N([C@H](C)CO)C[C@@H]2C)cc1
inactive: outcome [1] | outcome [2] | outcome [6] | outcome [4] | outcome [5] | outcome [7]

C[C@H]1CCCCO[C@H](CN(C)S(=O)(=O)c2ccccc2)[C@@H](C)CN([C@@H](C)CO)C(=O)c2cc(NS(=O)(=O)c3ccc(Cl)cc3)ccc2O1
inactive: outcome [1] | outcome [2] | outcome [6] | outcome [4]

NS(=O)(=O)c1ccc(CCN2C(=O)/C(=C\c3ccc(Cl)cc3)SC2=S)cc1
inactive: outcome [1] | outcome [2] | outcome [3] | outcome [5]

C[C@@H]1CCCCO[C@H](CN(C)Cc2ccc(Cl)c(Cl)c2)[C@@H](C)CN([C@@H](C)CO)C(=O)c2cc(NS(=O)(=O)c3ccccc3)ccc2O1
inactive: outcome [1] | outcome [2] | outcome [4] | outcome [5] | outcome [7]

Cc1ccc(S(=O)(=O)Nc2ccc3c(c2)C(=O)N([C@H](C)CO)C[C@@H](C)[C@H](CN(C)Cc2ccc(C(F)(F)F)cc2)OCCCC[C@H](C)O3)cc1
inactive: outcome [1] | outcome [2] | outcome [4]

Cc1ccc2nc(-c3ccc(Br)cc3)cn2c1
inactive: outcome [1] | outcome [2] | outcome [9] | outcome [10]

C[C@H](CO)N1C[C@H](C)[C@H](CN(C)Cc2ccc(C(=O)Nc3ccccc3N)cc2)Oc2ccc(N(C)C)cc2C1=O
inactive: outcome [1] | outcome [2] | outcome [3] | outcome [5]

COc1ccccc1S(=O)(=O)N(C)C[C@H]1Oc2cc(C#CCC3CCCC3)ccc2S(=O)(=O)N([C@@H](C)CO)C[C@H]1C
inactive: outcome [1] | outcome [2] | outcome [6] | max activity [8] 9.23% [at 16 µM, active compounds read low] | outcome [4] | outcome [5] | outcome [7]

Cc1ccc(S(=O)(=O)Nc2ccc3c(c2)C(=O)N([C@H](C)CO)C[C@@H](C)[C@@H](CN(C)Cc2ccc(C(F)(F)F)cc2)OCCCC[C@H](C)O3)cc1
inactive: outcome [1] | outcome [2] | outcome [3] | outcome [4] | outcome [7]

COc1ccccc1C#Cc1ccc([C@H]2[C@H](C#N)N(C(=O)C3CC3)[C@H]2CO)cc1
inactive: outcome [1] | outcome [2] | outcome [6] | outcome [4]

COc1cccc(-c2ccc(C3[C@@H]4CN(C(=O)C5CC5)C[C@H]3N4)cc2)c1 (stereo not given in full)
inactive: outcome [1] | outcome [2] | outcome [3] | outcome [4] | outcome [5] | outcome [9] | outcome [10] | outcome [11]

Oc1c(Cl)cc(Cl)c(Cl)c1Cc1c(O)c(Cl)cc(Cl)c1Cl
inactive: outcome [1] | AC35 [12] | outcome [3]

O=C(C1CC1)N1C[C@@H]2N[C@H](C1)C2c1ccc(-c2cccc(F)c2)cc1 (stereo not given in full)
inactive: outcome [1] | outcome [2] | outcome [3] | outcome [5]

COc1ccc(S(=O)(=O)Nc2ccc3c(c2)C(=O)N([C@@H](C)CO)C[C@@H](C)[C@H](CN(C)Cc2ccc(C(F)(F)F)cc2)OCCCC[C@H](C)O3)cc1
inactive: outcome [1] | outcome [2] | outcome [6] | max activity [8] -37.4% | outcome [4] | outcome [5] | outcome [7]

O=C(C[C@@H]1C[C@@H]2c3cc(NS(=O)(=O)c4ccc(F)cc4)ccc3O[C@@H]2[C@@H](CO)O1)NCc1ccc(Oc2ccccc2)cc1
inactive: outcome [1] | outcome [2] | outcome [6] | outcome [4]
